# Source: ChEMBL document CHEMBL1961873, “Compounds: GSK PKIS; Assays: Nanosyn kinase panel” (2012)
# Key:
# [1] = molecular target: T1, Inhibitor of nuclear factor kappa-B kinase subunit epsilon (Homo sapiens) (UniProt Q14164); conditions: at 1 µM;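 also: reported values are averaged percent inhibition figures against human IKKε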
# T1 sequence (whole entry): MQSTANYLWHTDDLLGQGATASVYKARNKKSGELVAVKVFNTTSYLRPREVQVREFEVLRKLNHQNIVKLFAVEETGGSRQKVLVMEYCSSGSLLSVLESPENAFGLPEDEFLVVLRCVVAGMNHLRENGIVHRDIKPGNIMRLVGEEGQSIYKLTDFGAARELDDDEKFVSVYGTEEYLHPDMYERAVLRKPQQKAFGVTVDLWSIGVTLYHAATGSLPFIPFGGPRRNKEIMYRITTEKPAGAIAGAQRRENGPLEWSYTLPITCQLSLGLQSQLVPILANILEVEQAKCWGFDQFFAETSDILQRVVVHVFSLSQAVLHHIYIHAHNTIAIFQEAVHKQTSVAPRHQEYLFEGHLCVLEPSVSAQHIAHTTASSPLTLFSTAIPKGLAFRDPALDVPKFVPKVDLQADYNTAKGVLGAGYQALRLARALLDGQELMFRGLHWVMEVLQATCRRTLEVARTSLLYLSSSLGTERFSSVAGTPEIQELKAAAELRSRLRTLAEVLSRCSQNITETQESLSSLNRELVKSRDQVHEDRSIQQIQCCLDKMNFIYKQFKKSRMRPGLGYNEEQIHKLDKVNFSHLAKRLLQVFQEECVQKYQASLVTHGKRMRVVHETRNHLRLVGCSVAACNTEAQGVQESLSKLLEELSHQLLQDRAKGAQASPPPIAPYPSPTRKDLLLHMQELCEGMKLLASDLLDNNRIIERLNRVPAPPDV
# [2] = molecular target: T2, Serine/threonine-protein kinase Nek1 (Homo sapiens) (UniProt Q96PY6); conditions: at 0.1 µM
# T2 sequence (whole entry): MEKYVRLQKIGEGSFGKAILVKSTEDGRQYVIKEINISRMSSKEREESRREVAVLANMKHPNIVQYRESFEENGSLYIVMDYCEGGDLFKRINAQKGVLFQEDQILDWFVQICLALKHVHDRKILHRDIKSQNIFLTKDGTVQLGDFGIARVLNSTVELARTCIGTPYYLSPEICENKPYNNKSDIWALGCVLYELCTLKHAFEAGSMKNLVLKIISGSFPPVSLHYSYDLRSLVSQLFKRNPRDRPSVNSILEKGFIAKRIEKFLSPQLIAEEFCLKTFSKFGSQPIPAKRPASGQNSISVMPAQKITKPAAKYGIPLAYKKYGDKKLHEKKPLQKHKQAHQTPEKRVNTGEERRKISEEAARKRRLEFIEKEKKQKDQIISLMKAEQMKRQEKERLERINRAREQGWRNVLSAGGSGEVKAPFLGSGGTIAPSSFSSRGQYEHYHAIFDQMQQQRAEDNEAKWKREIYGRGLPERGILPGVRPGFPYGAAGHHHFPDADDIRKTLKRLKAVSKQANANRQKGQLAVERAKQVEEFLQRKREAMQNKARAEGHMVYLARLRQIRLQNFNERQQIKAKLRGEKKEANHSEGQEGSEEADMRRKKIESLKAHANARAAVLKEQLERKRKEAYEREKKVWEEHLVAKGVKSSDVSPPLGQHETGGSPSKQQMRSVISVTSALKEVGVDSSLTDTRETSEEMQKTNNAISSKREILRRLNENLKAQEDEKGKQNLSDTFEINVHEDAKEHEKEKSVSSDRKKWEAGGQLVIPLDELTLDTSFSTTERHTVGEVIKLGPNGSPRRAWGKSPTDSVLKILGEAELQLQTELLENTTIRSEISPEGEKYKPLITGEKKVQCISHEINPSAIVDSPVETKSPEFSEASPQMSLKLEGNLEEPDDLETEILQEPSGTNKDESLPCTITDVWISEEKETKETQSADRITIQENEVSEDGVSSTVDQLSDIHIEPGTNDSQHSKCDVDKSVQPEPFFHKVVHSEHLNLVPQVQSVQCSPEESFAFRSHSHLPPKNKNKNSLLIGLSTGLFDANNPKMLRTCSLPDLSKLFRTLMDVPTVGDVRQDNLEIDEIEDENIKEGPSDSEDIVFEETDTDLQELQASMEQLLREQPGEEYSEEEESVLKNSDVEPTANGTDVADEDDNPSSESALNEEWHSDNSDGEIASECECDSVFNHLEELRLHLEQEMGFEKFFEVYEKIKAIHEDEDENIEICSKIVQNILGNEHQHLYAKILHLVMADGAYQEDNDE
# [3] = molecular target: T2, Serine/threonine-protein kinase Nek1 (Homo sapiens); conditions: at 1 µM
# [4] = molecular target: T3, Serine/threonine-protein kinase Nek2 (Homo sapiens) (UniProt P51955); conditions: at 0.1 µM
# T3 sequence (whole entry): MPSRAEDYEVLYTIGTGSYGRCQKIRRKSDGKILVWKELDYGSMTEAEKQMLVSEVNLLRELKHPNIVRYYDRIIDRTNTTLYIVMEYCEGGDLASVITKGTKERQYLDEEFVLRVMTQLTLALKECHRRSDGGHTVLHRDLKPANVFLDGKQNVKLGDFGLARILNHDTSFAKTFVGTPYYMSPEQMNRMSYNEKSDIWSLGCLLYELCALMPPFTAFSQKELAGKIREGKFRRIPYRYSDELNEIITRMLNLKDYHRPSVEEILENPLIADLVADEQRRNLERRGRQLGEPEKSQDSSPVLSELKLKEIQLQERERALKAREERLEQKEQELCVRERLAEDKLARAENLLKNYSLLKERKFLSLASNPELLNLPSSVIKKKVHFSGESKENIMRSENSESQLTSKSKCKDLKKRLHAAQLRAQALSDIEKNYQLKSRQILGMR
# [5] = molecular target: T3, Serine/threonine-protein kinase Nek2 (Homo sapiens); conditions: at 1 µM
# [6] = molecular target: Serine/threonine-protein kinase Nek6 (Homo sapiens) (UniProt Q9HC98); conditions: at 0.1 µM
# [7] = molecular target: Serine/threonine-protein kinase Nek6 (Homo sapiens) (UniProt Q9HC98); conditions: at 1 µM
# [8] = molecular target: Serine/threonine-protein kinase Nek7 (Homo sapiens) (UniProt Q8TDX7); conditions: at 0.1 µM
# [9] = molecular target: Serine/threonine-protein kinase Nek7 (Homo sapiens) (UniProt Q8TDX7); conditions: at 1 µM
# [10] = molecular target: T4, Serine/threonine-protein kinase Nek9 (Homo sapiens) (UniProt Q8TD19); conditions: at 0.1 µM
# T4 sequence (whole entry): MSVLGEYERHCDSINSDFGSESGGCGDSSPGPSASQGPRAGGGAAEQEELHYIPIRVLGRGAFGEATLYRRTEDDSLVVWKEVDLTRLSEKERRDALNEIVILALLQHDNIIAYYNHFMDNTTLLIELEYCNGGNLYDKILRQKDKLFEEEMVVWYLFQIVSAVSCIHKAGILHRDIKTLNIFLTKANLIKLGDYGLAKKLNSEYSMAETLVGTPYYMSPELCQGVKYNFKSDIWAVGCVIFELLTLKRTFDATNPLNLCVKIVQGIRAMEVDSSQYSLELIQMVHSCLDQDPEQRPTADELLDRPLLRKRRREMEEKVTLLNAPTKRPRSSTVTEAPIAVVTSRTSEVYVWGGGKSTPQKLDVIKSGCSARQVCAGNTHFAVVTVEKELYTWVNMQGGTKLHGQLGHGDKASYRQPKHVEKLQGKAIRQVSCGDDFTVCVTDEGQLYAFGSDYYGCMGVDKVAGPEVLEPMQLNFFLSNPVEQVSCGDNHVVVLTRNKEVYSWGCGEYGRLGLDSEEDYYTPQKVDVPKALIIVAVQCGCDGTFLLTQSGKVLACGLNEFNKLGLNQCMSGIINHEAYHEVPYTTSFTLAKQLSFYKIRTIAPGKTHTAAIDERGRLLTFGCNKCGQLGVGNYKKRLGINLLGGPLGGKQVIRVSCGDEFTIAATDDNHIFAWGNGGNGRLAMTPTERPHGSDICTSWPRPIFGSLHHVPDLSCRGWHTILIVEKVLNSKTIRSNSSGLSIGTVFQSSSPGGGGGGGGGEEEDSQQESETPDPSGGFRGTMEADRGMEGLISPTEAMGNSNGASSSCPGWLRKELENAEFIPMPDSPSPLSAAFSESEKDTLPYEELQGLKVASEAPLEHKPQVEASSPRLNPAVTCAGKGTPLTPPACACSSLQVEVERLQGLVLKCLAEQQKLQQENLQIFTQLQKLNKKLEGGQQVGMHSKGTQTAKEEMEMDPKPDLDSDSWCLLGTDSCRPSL
# [11] = molecular target: T4, Serine/threonine-protein kinase Nek9 (Homo sapiens); conditions: at 1 µM
# [12] = molecular target: Serine/threonine-protein kinase PLK1 (Homo sapiens) (UniProt P53350); conditions: at 0.1 µM
# [13] = molecular target: Serine/threonine-protein kinase PLK1 (Homo sapiens) (UniProt P53350); conditions: at 1 µM
# [14] = molecular target: T5, Dual specificity protein kinase TTK (Homo sapiens) (UniProt P33981); conditions: at 0.1 µM
# T5 sequence (whole entry): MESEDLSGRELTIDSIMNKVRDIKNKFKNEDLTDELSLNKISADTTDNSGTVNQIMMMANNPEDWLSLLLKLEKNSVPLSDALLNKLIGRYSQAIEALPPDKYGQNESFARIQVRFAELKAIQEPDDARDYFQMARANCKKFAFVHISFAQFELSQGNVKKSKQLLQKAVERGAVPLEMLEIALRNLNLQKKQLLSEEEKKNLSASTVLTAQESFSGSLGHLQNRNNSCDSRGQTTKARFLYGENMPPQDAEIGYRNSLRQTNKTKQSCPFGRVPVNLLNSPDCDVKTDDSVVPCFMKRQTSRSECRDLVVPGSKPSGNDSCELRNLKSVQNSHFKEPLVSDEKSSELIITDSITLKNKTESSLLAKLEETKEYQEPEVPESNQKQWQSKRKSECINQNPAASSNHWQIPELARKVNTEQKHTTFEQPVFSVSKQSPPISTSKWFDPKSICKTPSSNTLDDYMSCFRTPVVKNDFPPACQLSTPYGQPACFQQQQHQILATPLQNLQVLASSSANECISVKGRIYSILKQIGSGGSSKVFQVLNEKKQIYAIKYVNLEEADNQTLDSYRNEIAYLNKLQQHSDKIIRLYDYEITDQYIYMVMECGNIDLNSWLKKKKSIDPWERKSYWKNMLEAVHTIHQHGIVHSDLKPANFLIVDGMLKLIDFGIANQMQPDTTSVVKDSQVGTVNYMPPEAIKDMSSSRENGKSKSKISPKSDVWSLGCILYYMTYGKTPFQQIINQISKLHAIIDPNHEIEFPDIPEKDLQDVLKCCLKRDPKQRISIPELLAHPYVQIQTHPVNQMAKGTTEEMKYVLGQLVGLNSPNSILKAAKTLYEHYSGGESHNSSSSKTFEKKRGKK
# [15] = system: T6, Receptor-type tyrosine-protein kinase FLT3 (Homo sapiens), P36888 [D835Y]; conditions: at 1 µM
# T6 sequence (whole entry): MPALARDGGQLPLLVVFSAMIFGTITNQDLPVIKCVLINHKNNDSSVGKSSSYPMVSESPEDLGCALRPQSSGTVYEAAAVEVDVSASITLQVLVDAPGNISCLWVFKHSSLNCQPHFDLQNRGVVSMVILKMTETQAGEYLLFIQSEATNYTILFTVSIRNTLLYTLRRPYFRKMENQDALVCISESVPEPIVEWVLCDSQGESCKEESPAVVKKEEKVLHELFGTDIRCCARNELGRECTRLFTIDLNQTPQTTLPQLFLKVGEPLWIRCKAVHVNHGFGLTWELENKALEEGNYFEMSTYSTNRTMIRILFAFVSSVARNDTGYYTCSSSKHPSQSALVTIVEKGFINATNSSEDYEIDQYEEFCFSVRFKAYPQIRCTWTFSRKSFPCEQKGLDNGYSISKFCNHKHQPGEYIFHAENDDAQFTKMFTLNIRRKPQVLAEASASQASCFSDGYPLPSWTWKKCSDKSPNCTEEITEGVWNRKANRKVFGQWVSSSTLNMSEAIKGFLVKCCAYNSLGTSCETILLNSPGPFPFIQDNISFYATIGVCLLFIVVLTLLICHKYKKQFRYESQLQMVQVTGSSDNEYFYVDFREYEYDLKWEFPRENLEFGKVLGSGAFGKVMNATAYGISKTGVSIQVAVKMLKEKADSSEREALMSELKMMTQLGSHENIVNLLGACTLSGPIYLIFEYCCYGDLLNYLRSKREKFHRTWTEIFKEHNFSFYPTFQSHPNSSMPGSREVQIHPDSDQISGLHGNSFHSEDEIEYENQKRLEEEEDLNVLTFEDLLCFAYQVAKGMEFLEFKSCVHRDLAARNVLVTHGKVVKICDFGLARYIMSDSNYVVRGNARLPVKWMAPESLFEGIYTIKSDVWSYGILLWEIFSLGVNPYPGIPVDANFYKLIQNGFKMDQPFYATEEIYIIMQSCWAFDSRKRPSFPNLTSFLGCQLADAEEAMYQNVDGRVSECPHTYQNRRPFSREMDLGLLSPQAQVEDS
# [16] = molecular target: Vascular endothelial growth factor receptor 3 (Homo sapiens) (UniProt P35916); conditions: at 0.1 µM
# [17] = molecular target: Vascular endothelial growth factor receptor 3 (Homo sapiens) (UniProt P35916); conditions: at 1 µM
# [18] = molecular target: Macrophage colony-stimulating factor 1 receptor (Homo sapiens) (UniProt P07333); conditions: at 0.1 µM
# [19] = molecular target: Macrophage colony-stimulating factor 1 receptor (Homo sapiens) (UniProt P07333); conditions: at 1 µM
# [20] = molecular target: Tyrosine-protein kinase Fyn (Homo sapiens) (UniProt P06241); conditions: at 0.1 µM
# Chain of Tyrosine-protein kinase Fyn (Homo sapiens) (P06241 2-537 limits assumed): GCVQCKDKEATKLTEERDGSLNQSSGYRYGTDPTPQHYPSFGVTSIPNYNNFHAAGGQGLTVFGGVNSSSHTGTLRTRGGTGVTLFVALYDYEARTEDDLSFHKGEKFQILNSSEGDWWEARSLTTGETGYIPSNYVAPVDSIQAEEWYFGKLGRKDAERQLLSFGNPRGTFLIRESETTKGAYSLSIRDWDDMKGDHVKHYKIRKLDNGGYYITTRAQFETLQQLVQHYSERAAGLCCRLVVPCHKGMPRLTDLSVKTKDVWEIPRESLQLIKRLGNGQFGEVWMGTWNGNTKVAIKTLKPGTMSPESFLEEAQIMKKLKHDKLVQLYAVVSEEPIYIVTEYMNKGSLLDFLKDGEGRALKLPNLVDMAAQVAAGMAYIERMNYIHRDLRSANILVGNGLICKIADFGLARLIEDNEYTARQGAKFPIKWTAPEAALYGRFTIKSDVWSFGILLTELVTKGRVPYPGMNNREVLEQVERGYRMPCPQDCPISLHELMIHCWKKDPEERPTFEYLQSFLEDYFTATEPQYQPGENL
# Chain of Serine/threonine-protein kinase Nek7 (Homo sapiens) (Q8TDX7 whole entry, looked up): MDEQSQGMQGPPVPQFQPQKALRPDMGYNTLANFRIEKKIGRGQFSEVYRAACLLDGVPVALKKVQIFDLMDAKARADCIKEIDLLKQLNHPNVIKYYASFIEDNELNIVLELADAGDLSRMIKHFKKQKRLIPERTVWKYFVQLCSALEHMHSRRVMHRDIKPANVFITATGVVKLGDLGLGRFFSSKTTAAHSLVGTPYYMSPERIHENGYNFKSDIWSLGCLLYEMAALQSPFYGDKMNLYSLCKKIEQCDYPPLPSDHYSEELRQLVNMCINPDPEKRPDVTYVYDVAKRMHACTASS
# Chain of Serine/threonine-protein kinase PLK1 (Homo sapiens) (P53350 whole entry): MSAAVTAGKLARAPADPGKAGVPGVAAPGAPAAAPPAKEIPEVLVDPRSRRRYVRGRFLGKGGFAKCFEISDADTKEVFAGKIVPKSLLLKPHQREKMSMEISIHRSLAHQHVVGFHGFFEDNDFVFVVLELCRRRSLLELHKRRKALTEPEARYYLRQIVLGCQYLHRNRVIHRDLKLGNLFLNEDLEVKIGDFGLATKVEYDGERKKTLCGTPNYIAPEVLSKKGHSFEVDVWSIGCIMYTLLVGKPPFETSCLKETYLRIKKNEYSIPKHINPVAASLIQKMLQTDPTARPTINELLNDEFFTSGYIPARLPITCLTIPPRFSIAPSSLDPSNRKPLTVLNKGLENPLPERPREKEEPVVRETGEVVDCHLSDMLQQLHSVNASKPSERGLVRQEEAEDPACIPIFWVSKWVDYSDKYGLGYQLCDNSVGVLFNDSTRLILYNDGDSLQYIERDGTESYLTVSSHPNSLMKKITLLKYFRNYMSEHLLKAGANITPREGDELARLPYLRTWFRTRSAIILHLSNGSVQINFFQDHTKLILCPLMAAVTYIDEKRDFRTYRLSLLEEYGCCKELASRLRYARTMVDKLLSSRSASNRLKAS
# Chain of Serine/threonine-protein kinase Nek6 (Homo sapiens) (Q9HC98 whole entry): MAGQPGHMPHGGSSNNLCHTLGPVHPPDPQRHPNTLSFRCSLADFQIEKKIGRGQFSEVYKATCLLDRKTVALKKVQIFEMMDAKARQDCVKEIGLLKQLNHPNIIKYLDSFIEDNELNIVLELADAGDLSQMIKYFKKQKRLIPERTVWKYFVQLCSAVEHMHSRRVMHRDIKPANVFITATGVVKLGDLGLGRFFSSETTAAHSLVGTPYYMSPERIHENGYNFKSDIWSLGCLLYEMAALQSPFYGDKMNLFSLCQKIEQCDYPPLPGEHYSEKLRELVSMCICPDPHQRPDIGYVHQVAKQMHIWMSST
# Chain of Vascular endothelial growth factor receptor 3 (Homo sapiens) (P35916 whole entry): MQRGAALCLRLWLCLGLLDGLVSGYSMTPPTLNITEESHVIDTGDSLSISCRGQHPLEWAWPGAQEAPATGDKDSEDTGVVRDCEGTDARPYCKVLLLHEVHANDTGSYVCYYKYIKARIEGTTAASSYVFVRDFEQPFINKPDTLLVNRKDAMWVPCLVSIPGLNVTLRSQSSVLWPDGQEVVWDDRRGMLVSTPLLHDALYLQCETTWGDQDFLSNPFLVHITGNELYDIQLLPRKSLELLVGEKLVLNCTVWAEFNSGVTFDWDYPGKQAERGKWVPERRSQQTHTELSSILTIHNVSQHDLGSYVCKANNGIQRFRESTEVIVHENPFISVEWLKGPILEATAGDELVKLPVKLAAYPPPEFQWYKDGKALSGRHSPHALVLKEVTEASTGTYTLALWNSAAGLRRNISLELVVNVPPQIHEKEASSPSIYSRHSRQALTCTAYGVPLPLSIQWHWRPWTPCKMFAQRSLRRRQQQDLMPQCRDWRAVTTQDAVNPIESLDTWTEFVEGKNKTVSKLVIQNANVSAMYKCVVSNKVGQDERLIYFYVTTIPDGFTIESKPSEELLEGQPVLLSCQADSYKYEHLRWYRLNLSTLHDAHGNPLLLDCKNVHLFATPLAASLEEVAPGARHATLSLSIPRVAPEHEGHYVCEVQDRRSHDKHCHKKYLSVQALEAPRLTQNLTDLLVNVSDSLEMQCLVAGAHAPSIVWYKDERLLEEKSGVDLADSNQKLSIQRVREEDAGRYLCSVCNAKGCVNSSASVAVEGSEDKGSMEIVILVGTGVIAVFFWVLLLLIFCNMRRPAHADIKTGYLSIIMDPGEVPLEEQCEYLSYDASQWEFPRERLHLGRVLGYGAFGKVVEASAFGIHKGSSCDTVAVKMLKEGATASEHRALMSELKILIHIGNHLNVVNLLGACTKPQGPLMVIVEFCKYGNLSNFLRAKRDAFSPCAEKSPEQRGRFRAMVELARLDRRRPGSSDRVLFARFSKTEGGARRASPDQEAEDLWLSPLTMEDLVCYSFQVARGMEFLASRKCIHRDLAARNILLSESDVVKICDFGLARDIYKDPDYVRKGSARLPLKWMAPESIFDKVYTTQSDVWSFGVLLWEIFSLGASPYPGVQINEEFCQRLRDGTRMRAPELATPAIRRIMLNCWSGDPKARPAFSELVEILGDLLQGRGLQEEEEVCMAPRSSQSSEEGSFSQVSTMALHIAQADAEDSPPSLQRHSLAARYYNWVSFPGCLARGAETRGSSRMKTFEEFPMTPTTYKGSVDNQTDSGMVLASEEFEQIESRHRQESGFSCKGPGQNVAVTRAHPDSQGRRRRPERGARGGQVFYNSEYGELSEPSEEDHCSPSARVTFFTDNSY
# Chain of Macrophage colony-stimulating factor 1 receptor (Homo sapiens) (P07333 whole entry): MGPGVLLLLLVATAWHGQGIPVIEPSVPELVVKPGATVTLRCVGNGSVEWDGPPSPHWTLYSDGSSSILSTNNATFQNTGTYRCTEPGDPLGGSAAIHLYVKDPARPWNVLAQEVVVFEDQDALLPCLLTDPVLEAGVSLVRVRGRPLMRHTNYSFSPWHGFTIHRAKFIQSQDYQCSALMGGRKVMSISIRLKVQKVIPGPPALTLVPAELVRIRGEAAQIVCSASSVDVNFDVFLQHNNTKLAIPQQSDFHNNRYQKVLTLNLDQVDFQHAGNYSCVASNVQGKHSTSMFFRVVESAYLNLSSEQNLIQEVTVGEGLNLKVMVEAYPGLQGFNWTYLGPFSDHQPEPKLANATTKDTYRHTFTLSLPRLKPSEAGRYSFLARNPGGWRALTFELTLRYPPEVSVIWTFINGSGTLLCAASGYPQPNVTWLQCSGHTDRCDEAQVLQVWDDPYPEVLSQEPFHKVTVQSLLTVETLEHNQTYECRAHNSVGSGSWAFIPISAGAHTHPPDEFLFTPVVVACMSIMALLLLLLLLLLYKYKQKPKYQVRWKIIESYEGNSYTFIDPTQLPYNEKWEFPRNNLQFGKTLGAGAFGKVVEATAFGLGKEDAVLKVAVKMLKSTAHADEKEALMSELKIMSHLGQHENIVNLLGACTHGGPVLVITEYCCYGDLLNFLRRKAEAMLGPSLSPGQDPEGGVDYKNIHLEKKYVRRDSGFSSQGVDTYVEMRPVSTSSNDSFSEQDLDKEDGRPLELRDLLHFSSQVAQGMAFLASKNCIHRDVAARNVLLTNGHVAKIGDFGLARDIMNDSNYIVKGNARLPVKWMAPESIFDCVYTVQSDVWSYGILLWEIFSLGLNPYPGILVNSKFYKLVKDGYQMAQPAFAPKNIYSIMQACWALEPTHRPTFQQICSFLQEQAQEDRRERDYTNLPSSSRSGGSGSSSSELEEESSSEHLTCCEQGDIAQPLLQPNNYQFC
compound,measurement,setting,value
COc1cccc(-n2ncc3c(N/N=C/c4ccncc4)ncnc32)c1,inhibition,[1],9.13%
same,inhibition,[2],3.6%
same,inhibition,[3],12.5%
same,inhibition,[4],5.11%
same,inhibition,[5],5.47%
same,inhibition,[6],4.03%
same,inhibition,[7],3.93%
same,inhibition,[8],2.45%
same,inhibition,[9],3.46%
same,inhibition,[10],7.16%
same,inhibition,[11],6.71%
same,inhibition,[12],2.19%
same,inhibition,[13],3.32%
same,inhibition,[14],8.59%
same,inhibition,[15],52.1%
same,inhibition,[16],9.86%
same,inhibition,[17],38.4%
same,inhibition,[18],6.17%
same,inhibition,[19],30.2%
same,inhibition,[20],26.5%
CCn1c(-c2nonc2N)nc2c(C#CC(C)(C)O)ncc(OCC3CCNCC3)c21,inhibition,[1],99.1%
same,inhibition,[2],2.19%
same,inhibition,[3],3.24%
same,inhibition,[4],3.86%
same,inhibition,[5],3.71%
same,inhibition,[6],3.46%
same,inhibition,[7],4.94%
same,inhibition,[8],3.99%
same,inhibition,[9],3.34%
same,inhibition,[10],5.3%
same,inhibition,[11],8.54%
same,inhibition,[12],4.55%
same,inhibition,[13],3.24%
same,inhibition,[14],9.22%
same,inhibition,[15],0.35%
same,inhibition,[16],-2.47%
same,inhibition,[17],34.8%
same,inhibition,[18],1.63%
same,inhibition,[19],1.19%
same,inhibition,[20],-4.47%
